# Assay outcomes (PubChem)
# ADAM17 inh: inhibits human ADAM17; 370,000 compounds, 0.83% hits; inhibition, % at 6.95 µM; P78536; recombinant ADAM17, EDANS/DABCYL FRET peptide cleavage;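 active means inhibition above the mean of compounds lying between control limits plus 3 SD, set per campaign, cut at about 8.5% in these data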
# KLK7 zymogen act: proKLK7 (human) activation, primary screen | activation, % at 7 µM | 370,000 compounds, 0.9% hits | purified proKLK7, EDANS-DABCYL substrate fluorescence; 100% is mature enzyme control, 0% vehicle | AID 652039;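 active means activation above the mean of all tested compounds plus 3 SD, computed per campaign excluding outliers beyond control limits, cut at about 13% in these data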
# ADAM10 inh: inhibitors of human ADAM10 | 370,000 compounds, 0.62% hits | inhibition, % at 7 µM | AID 720582 | recombinant ADAM10, EDANS/DABCYL FRET peptide cleavage, 3 h;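 active means inhibition above a per-campaign cutoff equal to the mean of compounds falling between control-based bounds plus 3 SD, cut at about 20% in these data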
# Target sequence (O14672 214-748 limits assumed): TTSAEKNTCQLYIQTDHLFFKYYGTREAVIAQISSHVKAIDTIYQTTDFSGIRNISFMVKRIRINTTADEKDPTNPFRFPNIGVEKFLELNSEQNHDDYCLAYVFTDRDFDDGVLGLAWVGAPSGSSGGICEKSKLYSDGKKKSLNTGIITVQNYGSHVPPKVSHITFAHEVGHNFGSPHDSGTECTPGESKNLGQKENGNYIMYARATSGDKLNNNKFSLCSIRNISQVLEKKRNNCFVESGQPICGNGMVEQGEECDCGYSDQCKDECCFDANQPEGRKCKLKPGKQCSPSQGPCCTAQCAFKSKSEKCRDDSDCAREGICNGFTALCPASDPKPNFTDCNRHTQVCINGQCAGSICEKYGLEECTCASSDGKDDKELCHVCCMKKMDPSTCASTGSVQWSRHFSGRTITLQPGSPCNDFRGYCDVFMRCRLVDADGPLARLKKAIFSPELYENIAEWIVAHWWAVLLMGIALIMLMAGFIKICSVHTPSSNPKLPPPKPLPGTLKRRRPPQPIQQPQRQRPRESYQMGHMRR
# PLCb3 inh: PLC-beta3 (human) inhibition, primary screen. Q01970. Purified PLC-beta3, fluorogenic substrate, fluorescence. inhibition, % at 12.2 µM. 370,000 compounds, 0.18% hits. AID 720704; in the data active means inhibition above about 11%
# sPLA2-III inh: Inhibits HGIII-sPLA2 liposome hydrolysis, primary screen | 370,000 compounds, 0.56% hits | inhibition, % at 12.2 µM | QFRET BODIPY PC-A2 liposome hydrolysis, fluorescence | AID 743126 | Q9NZ20;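 active means inhibition above mean plus 3 SD of compounds lying within the high and low control bounds, cut at about 19% in these data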
# PLCg1 inh: inhibitors of human phospholipase C gamma1; P19174; purified PLC-gamma1, fluorogenic substrate, fluorescence; inhibition, % at 12.2 µM; 370,000 compounds, 0.84% hits; AID 720700; in the data active means inhibition above about 9.5%
# ADAM10 counter: inhibits human ADAM10 in ADAM17 exosite counter-screen; shares compounds with ADAM17 inh; recombinant ADAM10, EDANS/DABCYL FRET peptide cleavage, 3 h; inhibition, % at 6.95 µM; 2,900 compounds, 47% hits;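 active means mean inhibition over the triplicate runs exceeds the activity threshold set in the earlier primary screen, cut at about 20% in these data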
# ADAM17 confirm: human ADAM17 inhibition, confirmation; inhibition, % at 6.95 µM; recombinant ADAM17, EDANS/DABCYL QFRET peptide cleavage; 2,900 compounds, 65% hits; shares compounds with ADAM17 inh;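 active means mean inhibition across replicates above the hit cutoff set in the primary screen, cut at about 8.5% in these data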
# Numbers stand for hits; 0 = inactive; - = not tested or not shown. An excerpt weighted towards active compounds, which were near 3.4% of everything screened.
SMILES,ADAM17 inh,KLK7 zymogen act,ADAM10 inh,PLCb3 inh,sPLA2-III inh,PLCg1 inh,ADAM10 counter,ADAM17 confirm
O=C1NC(=O)C(Cc2ccc(Cl)cc2)(c2ccccc2)N1 (configuration not stated),40,0,0,0,0,0,0,65
Cc1cccc2sc(NC(=O)CN(C)S(=O)(=O)c3ccc(Br)s3)nc12,8.8,0,0,0,0,0,44,24
CC(=O)Nc1ccc2nc(SCC(=O)NCCOc3ccccc3)sc2c1,0,0,0,0,0,0,-,-
C=CCN1[C@H](C#N)[C@@H](c2ccc(Br)cc2)[C@H]1CO,0,0,0,0,0,0,-,-
COc1c2ccoc2c(OC[C@@H](OC(C)=O)C(C)(C)O)c2oc(=O)ccc12,0,0,0,0,0,0,-,-
CCN(CC)S(=O)(=O)c1ccc2c(c1)nc(CCC(=O)Nc1ccc3c(c1)OCO3)n2CC,8.9,0,0,0,0,0,0,0
CCOc1ccc(NC(=O)CN(C)CC(=O)Nc2cc(Cl)ccc2C#N)cc1OCC,9.0,0,0,0,0,0,0,0
CC(=O)Nc1ccc(C(=O)OCc2ccc(Cl)cc2)cc1,0,0,0,0,0,0,-,-
CNC(=O)N(C1=NCC(C)(C)S1)c1ccc(F)c(Cl)c1,9.2,0,0,0,0,0,0,0
COc1ccc(CNC(=O)C2CCN(C(=O)[C@@H](CC(C)C)NC(=O)OC(C)(C)C)CC2)cc1,8.6,0,0,0,0,0,0,0
CCOC(=O)c1ccc(NC(=S)NCc2ccc(F)cc2)cc1,12.1,0,0,0,0,0,0,10.2
CCCN1CCS(=O)(=O)N(Cc2cn(Cc3ccc(Cl)cc3)nn2)C(C(=O)OC)C1 (configuration not stated),0,0,0,0,0,0,-,-
Cc1ccc(CC2(c3ccccc3)NC(=O)NC2=O)cc1 (configuration not stated),18,0,0,0,0,0,0,18
Cc1c(NC(=O)C2CCCN(S(=O)(=O)c3c(C(C)C)cc(C(C)C)cc3C(C)C)C2)c(=O)n(-c2ccccc2)n1C (configuration not stated),0,0,0,0,0,0,-,-
CCCCC(=O)Nc1cccc(-c2csc(-c3ccccc3)n2)c1,8.9,0,0,0,0,0,22,17
Cc1ccc(-n2c(SCC(=O)c3ccc4c(c3)OCO4)nc3ccccc3c2=O)cc1,0,0,0,0,0,0,-,-
Cc1ccc(NC(=S)NC(=O)c2c(-c3ccccc3Cl)noc2C)cc1,10.0,0,0,0,0,0,26,14
COP(=O)(O)[C@@H](CC(C)C)NC(=O)OCc1ccccc1,0,0,0,0,0,0,-,-
CC1(O)N(Cc2ccccc2)C(=O)OC12CCCCC2 (configuration not stated),9.1,0,0,0,0,0,0,13.9
CCC/C=C/c1ccc(CN2C(CC(C)C)C(=O)N(Cc3cn(CCC4OCCO4)nn3)CCS2(=O)=O)cc1 (configuration not stated),0,0,0,0,0,0,-,-
CCCOc1ccc(-c2cc(C(C)=O)c3n(c2=O)CCC3)cc1,0,0,0,0,0,0,-,-
O=C(CSc1nnc(NC(=O)c2cccc(F)c2)s1)NCc1ccco1,8.6,0,0,0,0,0,0,0
COc1ccc(/C=C/C(Cc2cccc(C(C)=O)c2)c2ccc(C)cc2)cc1 (configuration not stated),0,0,0,0,0,0,-,-
O=C(Nc1ccccc1)c1ccc(-c2ccccc2C(F)(F)F)o1,9.2,0,0,0,0,0,0,0
CN(C(=O)[C@@H](C1CC1)[C@@H](O)c1ccc(Cl)cc1)c1ccccc1,0,0,0,0,0,0,-,-
